Measurements from PubChem BioAssay.

Assays:
[1] = tested on: Human papillomavirus type 1a protein E7 (residues 44-93); assay: small molecules binding HPV E7 44-93 – biochemical, small-molecule microarray, residues 44-93, 635 nm fluorescence, primary screen (AID 1108); settings: fluorescence 635 nm, higher = more signal;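 also: E7 fragment applied at 1 µg/mL in TBST for 1 h at 4 C; score combines spot fluorescence with its signal to noise ratio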
[2] = hepatitis C replication reporter changes, two-sided – Huh7 cells, luciferase reporter, HCV replication inhibitor project, primary screen (AID 1109); settings: Huh7 HCV replicon luciferase reporter, 48 h; higher = more signal;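 also: huh7 hepatoma cells harbouring a luciferase neomycin HCV replicon reporter; luciferase luminescence as measure of HCV replicon replication; test concentration not given here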
[3] = target: Left-right determination factor 2 (Homo sapiens) (UniProt O00292); assay: small molecules binding LEFTY2 protein – biochemical, small-molecule microarray, 635 nm fluorescence scan, primary screen (AID 1110); settings: higher = more signal
Left-right determination factor 2 (Homo sapiens), sequence (O00292 whole entry, looked up): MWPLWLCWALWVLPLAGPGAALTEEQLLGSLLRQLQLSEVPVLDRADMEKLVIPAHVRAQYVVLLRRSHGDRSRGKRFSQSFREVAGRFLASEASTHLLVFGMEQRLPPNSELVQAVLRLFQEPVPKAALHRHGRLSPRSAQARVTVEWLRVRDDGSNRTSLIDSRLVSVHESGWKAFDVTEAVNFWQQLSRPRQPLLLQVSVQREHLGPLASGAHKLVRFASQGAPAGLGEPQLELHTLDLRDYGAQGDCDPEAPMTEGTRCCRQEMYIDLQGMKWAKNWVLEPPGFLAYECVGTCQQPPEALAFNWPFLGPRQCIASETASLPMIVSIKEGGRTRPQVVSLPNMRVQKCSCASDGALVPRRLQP

[4] = target: Calmodulin-1 (Homo sapiens) (UniProt P0DP23); assay: small molecules binding calmodulin-1 with EGTA – biochemical, small-molecule microarray, Cy5-labelled CALM1, profiling panel (AID 1111); settings: Cy5-CALM1 binding fluorescence, higher = more signal;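 also: labelled calmodulin applied in Tris saline Tween buffer holding calcium plus EGTA and DTT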
[5] = target: Calmodulin-1 (Homo sapiens) (UniProt P0DP23); assay: small molecules binding Ca-loaded calmodulin-1 – biochemical, small-molecule microarray, Cy5-labelled CALM1, plus calcium, artefact control for SMM control-protein annotation, profiling panel (AID 1112); settings: Cy5-CALM1 binding fluorescence, higher = more signal;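 also: score merges spot fluorescence with signal to noise from triplicate slides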
[6] = probe aWnt5a binding to arrayed compounds – biochemical, biotinylated probe, 635/667 nm fluorescence, primary screen (AID 1113); settings: small-molecule microarray, higher = more signal;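 also: score merges 667 nm fluorescence intensity with signal-to-noise per printed feature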
[7] = probe aShh binding to arrayed compounds – biochemical, biotinylated probe, 635/667 nm fluorescence, primary screen (AID 1114); settings: small-molecule microarray, higher = more signal;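 also: probe is biotin-labelled aShh protein from a stem cell growth factor screen; measures binding of labelled protein to compounds printed on the slide; score merges feature fluorescence at 667 nm with signal-to-noise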
[8] = probe aNog binding to arrayed compounds – biochemical, biotinylated probe, 635/667 nm fluorescence, primary screen (AID 1115); settings: small-molecule microarray, higher = more signal;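 also: probe is biotinylated aNog protein used at 0.15 µg/mL for 1 h at 4 C; z-score combines 667 nm fluorescence of each spot with its signal to noise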
[9] = target: Torsin-1A-interacting protein 1 (Homo sapiens) (UniProt Q5JTV8); assay: compound microarray binding of lysate hLAP1 – cell lysate, small-molecule microarray, COS7 lysate, 635/667 nm fluorescence, primary screen (AID 1116); settings: 635 nm fluorescence, higher = more signal
Torsin-1A-interacting protein 1 (Homo sapiens), sequence (Q5JTV8 whole entry, looked up): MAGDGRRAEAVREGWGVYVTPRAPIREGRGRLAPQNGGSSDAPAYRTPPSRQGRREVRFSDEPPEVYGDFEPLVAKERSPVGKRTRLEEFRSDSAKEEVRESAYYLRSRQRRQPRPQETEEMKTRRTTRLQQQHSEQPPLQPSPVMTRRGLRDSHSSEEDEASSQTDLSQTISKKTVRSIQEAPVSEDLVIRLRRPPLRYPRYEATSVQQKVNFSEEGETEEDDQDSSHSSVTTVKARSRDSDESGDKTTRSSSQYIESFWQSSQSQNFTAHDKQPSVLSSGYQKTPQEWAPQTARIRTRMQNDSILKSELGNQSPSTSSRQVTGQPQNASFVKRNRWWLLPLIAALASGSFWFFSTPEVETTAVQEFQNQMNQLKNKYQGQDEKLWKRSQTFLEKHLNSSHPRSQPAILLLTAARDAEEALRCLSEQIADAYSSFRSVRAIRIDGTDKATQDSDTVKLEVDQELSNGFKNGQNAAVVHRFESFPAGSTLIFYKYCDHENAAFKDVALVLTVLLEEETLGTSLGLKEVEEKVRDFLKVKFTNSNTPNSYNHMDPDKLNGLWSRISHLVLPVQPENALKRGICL

[10] = target: Alpha-bungarotoxin (Bungarus multicinctus) (UniProt P60615); assay: compounds binding labelled alpha-BTX control protein – biochemical, small-molecule microarray, Alexa647 label, 635/667 nm fluorescence, artefact control for SMM control protein annotation, profiling panel (AID 1117); settings: alpha-BTX-A647 binding fluorescence, higher = more signal
Alpha-bungarotoxin (Bungarus multicinctus), sequence (P60615 whole entry, looked up): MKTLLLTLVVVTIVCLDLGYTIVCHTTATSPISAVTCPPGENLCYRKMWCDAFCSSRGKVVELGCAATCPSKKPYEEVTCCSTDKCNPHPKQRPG

| Structure (SMILES) | composite z-score [1] | z-score [2] | composite z-score [3] | composite z-score [4] | composite z-score [5] | composite z-score [6] | composite z-score [7] | composite z-score [8] | composite z-score [9] | composite z-score [10] |
| --- | --- | --- | --- | --- | --- | --- | --- | --- | --- | --- |
| COc1ccc([Si](C)(C)[C@@H]2[C@@H](CC(=O)N3CCC[C@H]3CO)O[C@]3(C(=O)N(Cc4cccc(I)c4)c4ccccc43)[C@H]2C)cc1 | 1.32 | -2.72 | 1.39 | 0.374 | 0.935 | 0.116 | -0.138 | -0.0173 | 1.62 | 0.181 |
| CCOC(=O)C1=CC[C@@H](c2ccc(C(F)(F)F)cc2)N(S(=O)(=O)c2ccc(C)cc2)[C@H]1c1ccccc1 | 0.277 | -1.1 | 0.221 | 2.08 | 0.55 | 0.201 | 0.109 | 1.43 | 1.51 | 1.56 |
| CC1CC/C=C\[C@H]2OC34C=CCN(Cc5ccccc5)C(=O)[C@H]3N(C(C)CO)C(=O)[C@@H]4C2C(=O)O1 (stereo not given in full) | -1.75 | -0.514 | 0.267 | -0.756 | -0.857 | -0.148 | 0.0952 | -0.193 | -0.457 | -0.463 |
| C=CCNC(=O)[C@H]1[C@@H]2C(=O)O[C@@H](c3ccccc3)[C@@H](c3ccccc3)N2[C@@H](c2ccc(O)cc2)[C@]12C(=O)Nc1ccc(C#CCCO)cc12 | -0.336 | 0.142 | 0.185 | -0.314 | 0.107 | -0.124 | 0.0982 | -0.161 | -0.428 | -0.503 |
| COC(=O)[C@@]1(Cc2ccc(OC)cc2)[C@H]2c3cc(C(=O)N4CCCC4)n(Cc4nc5ccccc5[nH]4)c3C[C@H]2CN1C(=O)c1ccccc1 | 1.38 | -2.61 | -0.413 | 2.7 | 1.54 | 0.216 | 0.215 | 2.39 | 2.79 | 1.07 |
| O=C1NC(=O)C2C1C=CC(C(O)c1ccc(-c3ccccc3)s1)N2Nc1ccc(Cl)cc1Cl (stereo not given) | 1.29 | 1.7 | -0.114 | 1.65 | 1.03 | 0.1 | 0.213 | -0.358 | 0.712 | 1.06 |
| O=C1O[C@H](c2ccccc2)[C@H](c2ccccc2)N2[C@H]1[C@@H](C(=O)N1CCN(c3ncccn3)CC1)[C@]1(C(=O)Nc3ccc(C#CC4=CCCCC4)cc31)[C@H]2c1ccccc1OCCO | 0.379 | -1.67 | 0.818 | 0.858 | -0.198 | 0.212 | 0.299 | 0.998 | 0.201 | 1.59 |
| O=C(CS)NCCCCCNC(=O)[C@H]1C[C@H]2C(=O)NCC(=O)N2[C@H]1c1ccc(O)cc1 | -1.12 | 0.464 | -0.55 | -0.0906 | -0.0879 | -0.256 | -0.214 | -0.175 | -0.736 | -0.129 |
| COCCOC(=O)N1C(=O)[C@@]2(c3cc(C#CC4(O)CCCCCC4)ccc31)[C@H](C(=O)Nc1nc3ccccc3s1)[C@H]1C(=O)O[C@H](c3ccccc3)[C@H](c3ccccc3)N1[C@@H]2c1ccccc1OCCO | -0.441 | -1.66 | 0.555 | 1.71 | 0.926 | -0.0165 | 0.321 | 0.546 | 0.547 | 2.37 |
| CC(C)=CCCC(C)=CC(O)C1C=CC2C(=O)N(c3ccccc3)C(=O)C2N1Nc1ccc(C(C)C)cc1 (stereo not given) | 1.45 | -0.0821 | -0.0675 | 0.943 | 0.415 | 0.163 | 0.0839 | 1.6 | 0.203 | 0.925 |
| OB1C=CCC(CCc2ccccc2)O1 (stereo not given) | -1.86 | 1.1 | -0.32 | -0.961 | -0.455 | -0.263 | -0.117 | -0.39 | 0.363 | -0.725 |
| CN(C)C(=O)[C@]1(Cc2ccccc2)N=C(c2ccc(OCCCO)cc2)O[C@@H]1c1ccccc1N=[N+]=[N-] | 1.4 | -2.58 | 0.357 | 1.63 | 0.393 | 0.0926 | 0.398 | -0.0332 | 2.01 | 1.37 |
